The list is not random: actives were taken first. Their share in the collection is about 3.5%.
MITF primary: blocks human microphthalmia-associated transcription factor. O75030. AlphaScreen MITF homodimerization, bead proximity signal. inhibition, % at 2.6 µM. 650,000 tested, 0.91% active. AID 1259374; in the data active = inhibition above about 50%
FBW7 act: activators of human E3 ligase FBW7; 650,000 tested, 0.13% active; AlphaScreen FBW7–phospho-cyclin E peptide binding, activator screen; Q969H0; normalized activity (activation), % at 26.1 µM; in the data active = normalized activity above about 1.9%;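 note: purified mutant Fbw7 with reduced substrate affinity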
Target sequence (Q969H0 whole entry, looked up): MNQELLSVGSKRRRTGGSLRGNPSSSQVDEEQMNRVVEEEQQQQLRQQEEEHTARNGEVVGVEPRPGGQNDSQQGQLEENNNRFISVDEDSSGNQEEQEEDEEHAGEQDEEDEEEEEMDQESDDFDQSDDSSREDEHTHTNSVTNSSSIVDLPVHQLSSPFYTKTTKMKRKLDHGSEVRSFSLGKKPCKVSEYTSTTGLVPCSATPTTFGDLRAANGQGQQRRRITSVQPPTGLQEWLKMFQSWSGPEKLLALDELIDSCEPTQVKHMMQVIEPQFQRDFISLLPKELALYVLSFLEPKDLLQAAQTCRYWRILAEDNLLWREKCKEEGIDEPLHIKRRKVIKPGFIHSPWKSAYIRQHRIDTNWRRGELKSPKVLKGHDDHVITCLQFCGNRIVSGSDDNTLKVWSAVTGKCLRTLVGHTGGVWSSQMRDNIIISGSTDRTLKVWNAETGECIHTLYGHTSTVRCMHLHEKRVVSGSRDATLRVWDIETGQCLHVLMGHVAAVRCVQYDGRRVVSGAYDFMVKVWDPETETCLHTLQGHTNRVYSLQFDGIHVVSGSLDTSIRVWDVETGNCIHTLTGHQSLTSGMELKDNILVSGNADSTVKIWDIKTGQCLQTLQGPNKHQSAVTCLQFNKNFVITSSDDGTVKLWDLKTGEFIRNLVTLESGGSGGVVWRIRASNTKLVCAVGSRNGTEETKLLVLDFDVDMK
TEAD-YAP inh: TEAD-YAP interaction inhibition; HEK-TIYL cells, TEAD-Gal4/YAP UAS-luciferase luminescence; inhibition, % at 9.12 µM; 640,000 tested, 1.4% active; in the data active = inhibition above about 32%
GPR151 activ: human GPR151 activation. Q8TDV0. PathHunter beta-arrestin GPR151 cells, luminescence. activation, % at 11.2 µM. 650,000 tested, 1% active; in the data active = activation above about 4.9%
GPR151 conf act: confirmation of human GPR151 activators. GPR151 PathHunter beta-arrestin cells, luminescence, 90 min; % of EA-reagent control over plate median. 6,700 tested, under 10 active. activation, % at 11.2 µM. shares compounds with GPR151 activ;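 active = mean percent activation across replicates above the confirmation screen cutoff of 4.91%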
GPR119 ag: activates human GPR119 in a GPR151 counter-screen; shares compounds with GPR151 activ; GPR119 PathHunter beta-arrestin cells, luminescence, 90 min; 0 = compound-well median, 100 = enzyme-acceptor control; activation, % at 11.2 µM; 6,700 tested, 0.3% active; AID 1508611;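 active = mean percent activation in the counterscreen above 29.09%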;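 note: counterscreen on off-target GPR119 to flag nonselective hits from the GPR151 activator screen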
Numbers stand for hits.

Screening COc1cc(N2CCOCC2)ccc1/C=C1\C(=O)NC(=S)N(c2ccc(F)cc2)C1=O returned MITF primary inactive, FBW7 act inactive, TEAD-YAP inh inactive, GPR151 activ 5.2, GPR151 conf act inactive and GPR119 ag inactive.
For CCOc1cc(Br)c(/C=C/C(=O)O)cc1OC the results were MITF primary inactive, FBW7 act inactive, TEAD-YAP inh inactive, GPR151 activ 5.3, GPR151 conf act inactive and GPR119 ag inactive.
Cc1cc(=O)n(C)c(=O)n1CCCCBr was read as MITF primary inactive, FBW7 act inactive, TEAD-YAP inh inactive and GPR151 activ inactive.
`C=CCN1C(=O)CS/C1=N\NC(=O)c1ccccc1` gave MITF primary inactive, FBW7 act inactive, TEAD-YAP inh inactive, GPR151 activ 18, GPR151 conf act inactive and GPR119 ag inactive.
For Cc1ncn(-c2ccc(Nc3ncc4ccccc4n3)cc2)n1 the results were MITF primary inactive, FBW7 act inactive, TEAD-YAP inh inactive and GPR151 activ inactive.
`Oc1ccc(/C=N/Nc2nncc3ccccc23)c(O)c1O` gave MITF primary inactive, FBW7 act inactive, TEAD-YAP inh inactive and GPR151 activ inactive.
CC(C)CC1=NN(C(=O)C(=O)NCCc2ccccc2)C(O)(C(F)(F)F)C1 (stereo not drawn) was read as MITF primary inactive, FBW7 act inactive, TEAD-YAP inh inactive, GPR151 activ 5.5, GPR151 conf act inactive and GPR119 ag inactive.
O=C(COC(=O)C1CCC(=O)N1)Nc1nc2ccccc2s1 (stereo not drawn) was read as MITF primary inactive, FBW7 act inactive, TEAD-YAP inh inactive, GPR151 activ 6.0, GPR151 conf act inactive and GPR119 ag inactive.
Cc1ccc(OCC(=O)NCCS(=O)(=O)N2CCc3ccccc3C2)cc1 was read as MITF primary inactive, FBW7 act inactive, TEAD-YAP inh inactive and GPR151 activ inactive.
Screening O=C(CCCc1ccccc1)Nc1ccc(Br)cc1C(=O)O returned MITF primary inactive, FBW7 act inactive, TEAD-YAP inh inactive, GPR151 activ 5.9, GPR151 conf act inactive and GPR119 ag inactive.
For CC(C)(C)NCC(O)COc1ccc(Cl)cc1 (stereo not drawn) the results were MITF primary inactive, FBW7 act inactive, TEAD-YAP inh inactive and GPR151 activ inactive.
For COc1ccc(-c2noc(CCC(=O)Nc3cccc(Cl)c3)n2)cc1 the results were MITF primary inactive, FBW7 act inactive, TEAD-YAP inh inactive, GPR151 activ 9.5, GPR151 conf act inactive and GPR119 ag inactive.
Screening CCOc1ccc(NC(=O)c2ccc([N+](=O)[O-])cc2Cl)cc1 returned MITF primary inactive, FBW7 act inactive, TEAD-YAP inh inactive, GPR151 activ 6.4, GPR151 conf act inactive and GPR119 ag inactive.
CCN1CCN(CCCCOc2cccc3ccccc23)CC1 was read as MITF primary inactive, FBW7 act inactive, TEAD-YAP inh inactive and GPR151 activ inactive.
Cc1ccc2onc(CNC(=O)N3CCCCC3)c2c1 was read as MITF primary inactive, FBW7 act inactive, TEAD-YAP inh inactive, GPR151 activ 7.0, GPR151 conf act inactive and GPR119 ag inactive.
For O=C1C=Cc2ccccc2/C1=C/c1nc(-c2ccccc2)oc1O the results were MITF primary inactive, FBW7 act inactive, TEAD-YAP inh inactive and GPR151 activ inactive.
For CCCCNC(=O)/C(=C/c1ccccc1)NC(=O)/C=C/c1ccco1 the results were MITF primary inactive, FBW7 act inactive, TEAD-YAP inh inactive, GPR151 activ 17, GPR151 conf act inactive and GPR119 ag inactive.
For CSC1=N[S@@](=O)c2ccccc2N1 the results were MITF primary inactive, FBW7 act inactive, TEAD-YAP inh inactive and GPR151 activ inactive.
`Nc1nonc1-n1nnc(C(=O)N/N=C/c2cccs2)c1CN1CCc2ccccc21` gave MITF primary inactive, FBW7 act inactive, TEAD-YAP inh inactive and GPR151 activ inactive.
For COc1c(OC(C)=O)ccc(/C=N/NC(=O)COc2c(C)cccc2C)c1[N+](=O)[O-] the results were MITF primary inactive, FBW7 act inactive, TEAD-YAP inh inactive and GPR151 activ inactive.

Screening results from PubChem BioAssay.
